According to PubChem BioAssay (EPA / NIEHS):
The source made the active and inactive calls. How the source made its calls: active means hit-call score of the fitted dose curve at least 0.9, where 1 is the maximum; inactive means score below 0.9.

Experiments:
[1] = ATG_M_32_CIS: Attagene CIS-FACTORIAL HepG2 Assay for M32 Transcription Factor (Internal Marker) (AID 2282949); details: HepG2 Attagene cis-factorial M32 reporter, mRNA; actives raise or lower the signal;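 further: background control marker of the multiplexed CIS panel rather than a real target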
Summary of the method: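 Transient MRTU transfection of HepG2; 24 h compound treatment; TriZol RNA, oligo(dT) RT, reporter PCR, 6-FAM primer extension, HpaI cut, CE. Gain/loss of signal vs DMSO.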

[2] = ATG_M_06_CIS: Attagene CIS-FACTORIAL HepG2 Assay for M06 Transcription Factor (Internal Marker) (AID 2282950); details: HepG2 Attagene CIS-FACTORIAL M06 internal marker reporter; actives raise or lower the signal
Summary of the method: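 Measured 24 h post-dosing in transiently transfected HepG2 cells, this internal-marker endpoint reports reporter mRNA via RT-PCR with fluorescent primer extension and capillary electrophoresis. DMSO served as negative control and baseline for bidirectional fitting.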

[3] = molecular target: Hypoxia-inducible factor 1-alpha (Homo sapiens) (UniProt Q16665); experiment: ATG_HIF1a_CIS: Attagene CIS-FACTORIAL HepG2 Assay for human Hypoxia Inducible Factor 1 (HIF1A) (AID 2282951); details: HepG2 Attagene cis-factorial HIF1a reporter transcription; actives raise or lower the signal
Chain of Hypoxia-inducible factor 1-alpha (Homo sapiens) (Q16665 whole entry, looked up): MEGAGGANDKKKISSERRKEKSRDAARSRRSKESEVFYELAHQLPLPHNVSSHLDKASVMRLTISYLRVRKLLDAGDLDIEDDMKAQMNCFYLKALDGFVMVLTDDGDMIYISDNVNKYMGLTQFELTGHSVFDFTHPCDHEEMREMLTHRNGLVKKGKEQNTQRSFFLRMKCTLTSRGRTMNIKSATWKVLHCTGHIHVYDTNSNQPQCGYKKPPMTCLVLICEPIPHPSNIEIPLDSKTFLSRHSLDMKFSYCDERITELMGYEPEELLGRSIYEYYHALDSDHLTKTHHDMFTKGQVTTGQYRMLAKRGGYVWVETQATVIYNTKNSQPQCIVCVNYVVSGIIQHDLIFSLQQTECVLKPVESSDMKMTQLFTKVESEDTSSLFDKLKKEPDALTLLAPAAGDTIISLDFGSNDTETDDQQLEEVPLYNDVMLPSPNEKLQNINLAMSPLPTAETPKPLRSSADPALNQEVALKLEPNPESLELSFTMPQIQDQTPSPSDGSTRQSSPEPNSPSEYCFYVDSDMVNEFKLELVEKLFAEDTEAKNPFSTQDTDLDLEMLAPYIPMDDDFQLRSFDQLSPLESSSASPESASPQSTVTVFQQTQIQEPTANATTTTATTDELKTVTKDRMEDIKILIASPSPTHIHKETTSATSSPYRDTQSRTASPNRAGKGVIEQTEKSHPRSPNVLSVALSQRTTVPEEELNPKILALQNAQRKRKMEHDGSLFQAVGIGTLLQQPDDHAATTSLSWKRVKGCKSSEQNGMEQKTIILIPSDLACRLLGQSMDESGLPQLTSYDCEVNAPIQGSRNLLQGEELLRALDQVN
Summary of the method: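 Measures endogenous transcription-factor activity through cis-regulated reporter mRNA in HepG2. Cells dosed 24 h; transcripts quantified by RT-PCR with 6-FAM-labelled products separated by capillary electrophoresis; DMSO serves as negative control.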

[4] = molecular target: Hepatocyte nuclear factor 6 (Homo sapiens) (UniProt Q9UBC0); experiment: ATG_HNF6_CIS: Attagene CIS-FACTORIAL HepG2 Assay for human Hepatocyte Nuclear Factor 6 (HNF6) (AID 2282952); details: HepG2 Attagene cis-factorial HNF6 reporter transcription; actives raise or lower the signal
Chain of Hepatocyte nuclear factor 6 (Homo sapiens) (Q9UBC0 whole entry, looked up, the tested form may be a part): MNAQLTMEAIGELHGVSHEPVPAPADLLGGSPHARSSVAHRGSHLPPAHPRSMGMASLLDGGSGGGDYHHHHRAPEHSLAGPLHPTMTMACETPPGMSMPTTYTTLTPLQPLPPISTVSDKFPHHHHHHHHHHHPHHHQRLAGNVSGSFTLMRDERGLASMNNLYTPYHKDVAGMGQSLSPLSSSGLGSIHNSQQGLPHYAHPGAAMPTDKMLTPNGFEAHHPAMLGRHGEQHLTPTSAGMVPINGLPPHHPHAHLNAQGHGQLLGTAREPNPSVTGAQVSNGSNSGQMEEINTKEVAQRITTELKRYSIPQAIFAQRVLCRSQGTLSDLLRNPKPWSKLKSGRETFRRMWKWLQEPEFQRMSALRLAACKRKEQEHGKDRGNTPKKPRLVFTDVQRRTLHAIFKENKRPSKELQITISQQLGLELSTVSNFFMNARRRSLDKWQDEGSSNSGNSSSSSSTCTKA
Summary of the method: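 First, HepG2 cells were transfected with the multiplexed cis reporter library and dosed with chemical for 24 h. Next, RNA was reverse-transcribed, PCR-amplified and fluorescently labelled. Finally, HpaI-digested fragments were read by capillary electrophoresis.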

[5] = molecular target: Heat shock factor protein 1 (Homo sapiens) (UniProt Q00613); experiment: ATG_HSE_CIS: Attagene CIS-FACTORIAL HepG2 Assay for human Heat Shock Transcription Factor 1 (HSE) (AID 2282953); details: HepG2 HSE cis-reporter, Attagene RNA transcription; actives raise or lower the signal
Chain of Heat shock factor protein 1 (Homo sapiens) (Q00613 whole entry, looked up): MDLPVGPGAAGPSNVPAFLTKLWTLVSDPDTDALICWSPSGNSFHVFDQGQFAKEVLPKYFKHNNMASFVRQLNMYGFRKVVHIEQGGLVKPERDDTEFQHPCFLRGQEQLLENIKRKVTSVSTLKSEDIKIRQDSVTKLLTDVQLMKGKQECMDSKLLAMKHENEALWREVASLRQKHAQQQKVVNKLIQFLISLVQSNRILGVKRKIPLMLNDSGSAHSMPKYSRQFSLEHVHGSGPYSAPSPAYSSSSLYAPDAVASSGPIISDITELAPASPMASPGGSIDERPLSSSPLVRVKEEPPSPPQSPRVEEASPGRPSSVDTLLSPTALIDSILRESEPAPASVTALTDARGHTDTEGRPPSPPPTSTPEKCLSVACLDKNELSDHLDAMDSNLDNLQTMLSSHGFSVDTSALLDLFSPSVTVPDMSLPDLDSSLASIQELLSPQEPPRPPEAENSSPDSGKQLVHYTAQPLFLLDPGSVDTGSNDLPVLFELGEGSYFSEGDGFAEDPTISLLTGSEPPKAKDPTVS
Summary of the method: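 Reporter mRNA induction in HepG2 is measured 24 h after dosing, using transiently transfected multiplexed cis-regulated reporter units. Signal comes from capillary electrophoresis of labelled RT-PCR products, with DMSO as negative control.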

[6] = ATG_MRE_CIS: Attagene CIS-FACTORIAL HepG2 Assay for human Metal Responsive Element (MRE) (AID 2282954); details: HepG2 MRE cis-reporter transcription, Attagene multiplex; actives raise or lower the signal
Summary of the method: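 Multiplexed cis-reporter assay in human HepG2 liver cells, 24 h incubation with test chemical. Reporter transcripts measured by RT-PCR and capillary electrophoresis; values from bidirectional curve fitting versus DMSO.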

[7] = ATG_PBREM_CIS: Attagene CIS-FACTORIAL HepG2 Assay for human Phenobarbital-responsive Enhancer Module (PBREM) (AID 2282955); details: HepG2 PBREM cis-reporter, Attagene multiplexed transcription; actives raise or lower the signal
Summary of the method: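 Fluorescence of labelled reporter cDNA fragments, resolved by capillary electrophoresis, gives mRNA induction in transfected HepG2 cells treated for 24 h; DMSO serves as negative control and baseline.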

[8] = molecular target: Paired box protein Pax-6 (Homo sapiens) (UniProt P26367); experiment: ATG_Pax6_CIS: Attagene CIS-FACTORIAL HepG2 Assay for human Paired Box 6 (PAX6) (AID 2282956); details: HepG2 CIS-FACTORIAL PAX6 reporter transcription, RNA readout; actives raise or lower the signal
Chain of Paired box protein Pax-6 (Homo sapiens) (P26367 whole entry, looked up): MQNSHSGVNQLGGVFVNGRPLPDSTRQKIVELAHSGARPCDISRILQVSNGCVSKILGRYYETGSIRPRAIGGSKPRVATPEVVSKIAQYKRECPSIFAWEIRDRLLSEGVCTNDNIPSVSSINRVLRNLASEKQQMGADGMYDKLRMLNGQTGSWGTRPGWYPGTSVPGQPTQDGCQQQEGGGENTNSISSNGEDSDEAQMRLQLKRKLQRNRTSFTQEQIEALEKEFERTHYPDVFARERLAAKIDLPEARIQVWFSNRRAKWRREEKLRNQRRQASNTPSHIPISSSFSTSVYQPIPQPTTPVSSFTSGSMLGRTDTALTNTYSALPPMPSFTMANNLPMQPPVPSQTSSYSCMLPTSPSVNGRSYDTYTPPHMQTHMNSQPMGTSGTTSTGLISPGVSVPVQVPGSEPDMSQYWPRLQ
Summary of the method: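 Readout: reporter transcript fluorescence after RT-PCR and capillary electrophoresis. Cells: HepG2, transiently transfected with cis-regulated MRTUs. Exposure 24 h. Gain or loss of signal fitted bidirectionally relative to DMSO.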

[9] = ATG_PXRE_CIS: Attagene CIS-FACTORIAL HepG2 Assay for human Pregnane X Receptor Element (PXRE) (AID 2282957); details: HepG2 Attagene CIS-FACTORIAL PXRE reporter, mRNA; actives raise or lower the signal
Summary of the method: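 After a 24 h chemical incubation, total RNA from transfected HepG2 cells was reverse-transcribed and reporter cDNA amplified, FAM-labeled, HpaI-digested and sized by capillary electrophoresis. DMSO served as baseline for bidirectional curve fitting.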

[10] = ATG_PPRE_CIS: Attagene CIS-FACTORIAL HepG2 Assay for human Peroxisome Proliferator-activated Response Element (PPRE) (AID 2282958); details: HepG2 PPRE cis-element reporter, Attagene transcription factor profiling; actives raise or lower the signal
Summary of the method: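 Cells are first transfected transiently with the multiplexed reporter library, then dosed for 24 h. Total RNA is reverse-transcribed, amplified, fluorescently end-labeled and HpaI-cut before capillary electrophoresis; activity is fitted bidirectionally against DMSO controls.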

[11] = ATG_RORE_CIS: Attagene CIS-FACTORIAL HepG2 Assay for human RAR-related Orphan Receptor Element (RORE) (AID 2282959); details: HepG2 Attagene cis-factorial RORE reporter, mRNA; actives raise or lower the signal
Summary of the method: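 Cells were HepG2 carrying transfected cis-regulated reporter constructs, dosed for 24 hours. Total RNA was reverse-transcribed and reporter cDNA amplified, fluorescently labeled and sized by capillary electrophoresis. Activity was fitted bidirectionally relative to DMSO.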

[12] = ATG_Sox_CIS: Attagene CIS-FACTORIAL HepG2 Assay for human SRY-box transcription factor (SOX) (AID 2282960); details: HepG2 Attagene cis-factorial SOX reporter, mRNA; actives raise or lower the signal
Summary of the method: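 Transient MRTU transfection of HepG2; 24 h compound incubation; TriZol RNA, oligo(dT) RT, PCR, 6-FAM primer extension, HpaI cut, CE. Bidirectional fit, DMSO = baseline.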

[13] = molecular target: Transcription factor Sp1 (Homo sapiens) (UniProt P08047); experiment: ATG_Sp1_CIS: Attagene CIS-FACTORIAL HepG2 Assay for human Specificity Protein 1 (Sp1) (AID 2282961); details: HepG2 Sp1 cis-reporter transcription, actives raise or lower the signal
Chain of Transcription factor Sp1 (Homo sapiens) (P08047 whole entry, looked up): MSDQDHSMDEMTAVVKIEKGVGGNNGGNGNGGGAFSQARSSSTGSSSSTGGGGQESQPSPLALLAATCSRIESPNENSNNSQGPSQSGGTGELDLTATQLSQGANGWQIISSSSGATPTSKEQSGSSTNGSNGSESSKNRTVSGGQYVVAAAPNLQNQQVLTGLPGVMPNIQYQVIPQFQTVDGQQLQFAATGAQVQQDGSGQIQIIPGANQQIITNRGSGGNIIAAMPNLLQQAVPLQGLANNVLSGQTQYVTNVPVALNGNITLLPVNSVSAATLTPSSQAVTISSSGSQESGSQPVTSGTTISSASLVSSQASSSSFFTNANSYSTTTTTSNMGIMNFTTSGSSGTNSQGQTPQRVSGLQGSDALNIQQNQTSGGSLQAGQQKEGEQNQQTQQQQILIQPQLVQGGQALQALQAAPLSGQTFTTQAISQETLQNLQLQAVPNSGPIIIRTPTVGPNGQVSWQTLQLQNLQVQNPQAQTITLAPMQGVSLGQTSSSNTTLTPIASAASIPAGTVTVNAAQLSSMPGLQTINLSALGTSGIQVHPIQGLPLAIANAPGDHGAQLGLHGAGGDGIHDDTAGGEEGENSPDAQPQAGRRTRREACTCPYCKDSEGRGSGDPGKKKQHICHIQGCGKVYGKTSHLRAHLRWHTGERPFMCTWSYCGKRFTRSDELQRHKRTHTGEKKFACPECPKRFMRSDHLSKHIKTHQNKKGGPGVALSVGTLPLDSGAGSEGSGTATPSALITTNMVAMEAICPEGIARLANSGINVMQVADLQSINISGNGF
Summary of the method: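 Endogenous Sp1 activity was gauged in human liver HepG2 cells bearing transfected reporter units under a cis-regulating promoter. After 24 h dosing, reporter mRNA was quantified by RT-PCR with capillary electrophoresis, and activity fitted bidirectionally versus DMSO.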

[14] = ATG_SREBP_CIS: Attagene CIS-FACTORIAL HepG2 Assay for human Sterol Regulatory Element Binding (SREBP) (AID 2282962); details: HepG2 Attagene cis-factorial SREBP reporter, mRNA; actives raise or lower the signal
Summary of the method: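 Readout: fluorescent reporter-transcript peaks resolved by capillary electrophoresis after RT-PCR. Cells were human HepG2 carrying transfected cis-promoter reporter constructs, dosed for 24 h. Gain or loss of signal was fitted against DMSO controls.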

[15] = molecular target: Signal transducer and activator of transcription 3 (Homo sapiens) (UniProt P40763); experiment: ATG_STAT3_CIS: Attagene CIS-FACTORIAL HepG2 Assay for human Signal Transducer and Activator of Transcription 3 (STAT3) (AID 2282963); details: HepG2, Attagene cis-factorial STAT3 reporter transcription; actives raise or lower the signal
Chain of Signal transducer and activator of transcription 3 (Homo sapiens) (P40763 whole entry, looked up): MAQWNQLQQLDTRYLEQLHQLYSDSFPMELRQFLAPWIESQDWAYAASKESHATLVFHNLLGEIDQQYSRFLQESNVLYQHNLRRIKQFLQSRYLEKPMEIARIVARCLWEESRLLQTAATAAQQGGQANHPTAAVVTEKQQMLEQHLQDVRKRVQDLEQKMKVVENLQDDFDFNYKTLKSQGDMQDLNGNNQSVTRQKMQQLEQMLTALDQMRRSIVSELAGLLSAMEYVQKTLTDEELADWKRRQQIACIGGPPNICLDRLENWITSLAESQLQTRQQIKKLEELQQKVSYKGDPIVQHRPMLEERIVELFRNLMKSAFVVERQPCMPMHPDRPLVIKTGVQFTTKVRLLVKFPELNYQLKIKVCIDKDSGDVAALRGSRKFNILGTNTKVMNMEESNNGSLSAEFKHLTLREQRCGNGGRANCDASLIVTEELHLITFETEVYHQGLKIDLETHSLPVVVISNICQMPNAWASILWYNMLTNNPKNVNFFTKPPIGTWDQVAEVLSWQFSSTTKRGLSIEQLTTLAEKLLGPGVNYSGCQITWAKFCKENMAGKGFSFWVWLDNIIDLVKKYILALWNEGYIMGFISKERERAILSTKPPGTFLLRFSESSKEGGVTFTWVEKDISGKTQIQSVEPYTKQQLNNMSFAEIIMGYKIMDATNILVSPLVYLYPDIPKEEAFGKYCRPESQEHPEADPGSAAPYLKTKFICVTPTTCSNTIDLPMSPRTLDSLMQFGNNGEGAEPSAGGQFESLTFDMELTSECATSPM
Summary of the method: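 Cis-factorial format: endogenous transcription factors in HepG2 drive transfected reporter units. After 24 h treatment, reporter RNA was reverse-transcribed, amplified, FAM-labelled and HpaI-digested before CE analysis; activity scored in both directions against DMSO.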

[16] = ATG_TA_CIS: Attagene CIS-FACTORIAL HepG2 Assay for human TA Basal Promoter (AID 2282964); details: HepG2 Attagene CIS-factorial TA basal promoter reporter; actives raise or lower the signal
Summary of the method: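 Cis-factorial format in HepG2: reporters report endogenous factors, not chimeric Gal4 fusions. After 24 h treatment, reporter transcripts were measured by RT-PCR-capillary electrophoresis fluorescence, analysed bidirectionally versus DMSO.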

[17] = ATG_TGFb_CIS: Attagene CIS-FACTORIAL HepG2 Assay for human Transforming Growth Factor (TGF) (AID 2282967); details: HepG2 Attagene CIS TGFb reporter, mRNA transcription; actives raise or lower the signal
Summary of the method: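 Multiplexed cis-reporter HepG2 system, 24 h treatment; mRNA induction read by fluorescence after RT-PCR and CE; DMSO negative control, bidirectional curve fitting.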

[18] = ATG_VDRE_CIS: Attagene CIS-FACTORIAL HepG2 Assay for human Vitamin D Receptor Element (VDRE) (AID 2282968); details: HepG2 VDRE cis-reporter transcription, actives raise or lower the signal
Summary of the method: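 Measures endogenous factor activity through cis-element-driven reporter transcripts in transiently transfected HepG2. Cells are treated 24 h; reporter mRNA is quantified by RT-PCR and capillary electrophoresis; fitting is bidirectional.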

[19] = ATG_TCF_b_cat_CIS: Attagene CIS-FACTORIAL HepG2 Assay for human T-Cell-Factor with beta-catenin (TCF/b-cat) (AID 2282965); details: HepG2 TCF/beta-catenin cis-reporter transcription, actives raise or lower the signal
Summary of the method: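 Endogenous TCF/LEF activity read as reporter transcript level via RT-PCR and capillary electrophoresis fluorescence in transfected HepG2, 24 h exposure; gain or loss of signal fitted against DMSO controls.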

[20] = ATG_TAL_CIS: Attagene CIS-FACTORIAL HepG2 Assay for human TAL Basal Promoter (AID 2282966); details: HepG2 Attagene cis-factorial TAL promoter reporter; actives raise or lower the signal;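 further: background control endpoint measuring basal TAL promoter reporter mRNA not a specific factor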
Summary of the method: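 Basal-promoter background-control endpoint from a multiplexed HepG2 reporter panel. Cells were exposed 24 h, then reporter mRNA was read by RT-PCR/CE fluorescence and fitted in both directions relative to DMSO.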

Measured: AC50

Cc1ccc(OP(=O)(Oc2ccc(C)cc2C)Oc2ccc(C)cc2C)c(C)c1
active: [4] 25.4 µM | [6] 2.33 µM | [9] 0.181 µM | [13] 26.2 µM | [18] 0.534 µM
not listed: [19] | [20]
inactive: all other assays above

CC1(C)COP(Oc2ccccc2)OC1
not listed: [10] | [17]
inactive: all other assays above

Nc1ccc(-c2ccccc2)cc1
active: [6] 56.8 µM | [9] 30.1 µM
not listed: [10]
inactive: all other assays above

CCOC(=O)CC(=O)CCl
active: [5] 146 µM | [6] 26 µM | [8] 27.4 µM | [12] 26.2 µM | [13] 23.9 µM | [14] 26.2 µM | [17] 36.1 µM | [18] 27 µM
not listed: [10]
inactive: all other assays above

CC1(C)[C@H](/C=C2\CCSC2=O)[C@@H]1C(=O)OCc1coc(Cc2ccccc2)c1
active: [3] 12.9 µM | [6] 19.8 µM | [7] 0.313 µM | [8] 11.1 µM | [9] 0.143 µM | [11] 24.8 µM | [16] 30.5 µM
not listed: [18] | [20]
inactive: all other assays above

ClCc1ccccc1Cl
active: [4] 100 µM | [5] 164 µM | [8] 100 µM | [9] 38.3 µM | [12] 120 µM | [13] 100 µM | [18] 100 µM
not listed: [10]
inactive: all other assays above

Cc1cc(SCc2sc(-c3ccc(C(F)(F)F)c(F)c3)nc2C)ccc1OCC(=O)O
inactive: [1] | [2] | [4] | [7] | [12] | [13] | [14] | [15] | [17]
active: [3] 17.2 µM | [5] 50.9 µM | [6] 24.5 µM | [8] 33.4 µM | [9] 1.32 µM | [11] 8.36 µM | [16] 23 µM | [19] 24.8 µM | [20] 15.5 µM | [18] 9.54 µM

OC(Cc1ccccc1Cl)(Cn1cncn1)C1(Cl)CC1 (stereo not drawn)
active: [6] 37.3 µM | [7] 19.8 µM | [9] 8.32 µM | [18] 26 µM
not listed: [17]
inactive: all other assays above

CCCCOP(=O)(CCCC)OCCCC
active: [18] 17.7 µM
not listed: [9] | [11] | [17] | [20]
inactive: all other assays above

O=[N+]([O-])c1c2ccccc2cc2ccccc12
active: [9] 3.8 µM
not listed: [10]
inactive: all other assays above

CC(C)CC(C)(c1ccc(O)cc1)c1ccc(O)cc1
active: [5] 17 µM | [6] 16.6 µM | [8] 17.2 µM | [9] 2.92 µM | [10] 15.3 µM | [18] 5.37 µM
not listed: [19]
inactive: all other assays above

CCCCCCCCCCCCN(C)C
active: [5] 56.1 µM | [13] 53.2 µM | [14] 49 µM | [19] 48.4 µM | [20] 51.4 µM | [18] 33.4 µM
not listed: [9]
inactive: all other assays above

CCC(C)(C#N)N=NC(C)(C#N)CC (stereo not drawn)
not listed: [9] | [18] | [19]
inactive: all other assays above

C=CC(=O)[O][Sn]([CH2]CCC)([CH2]CCC)[CH2]CCC
active: [4] 0.657 µM | [5] 0.645 µM | [6] 0.412 µM | [7] 0.321 µM | [8] 0.52 µM | [9] 0.744 µM | [10] 0.00687 µM | [12] 0.67 µM | [13] 0.504 µM | [14] 0.189 µM | [15] 0.657 µM | [17] 0.367 µM | [18] 0.266 µM
inactive: [1] | [2] | [3] | [11] | [16] | [20]
